A number with no mark means an inactive call. Inconclusive results are not listed. Where a call stands in place of a potency, no number is given. Active and inactive are the calls of the source. Calls come from the whole dose curve; as a rule, active = well fitted curve in the direction sought with a large enough effect; inconclusive = small, poorly fitted or top-dose-only effect, or another doubt; inactive = no such curve, though single readings can be large; an effect the other way counts as inactive or inconclusive.
Columns and labels:
[1] = tested on: Nanoluciferase (engineered Oplophorus gracilirostris luciferase); experiment: Primary Nanoluciferase (NLuc) qHTS assay for identification of artifact compounds. (AID 1845222); note: potency is the fitted concentration of half-maximal effect;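 for activity, negative = inhibition: NLuc secreted into diluted conditioned medium of S16 cells; series mostly up to about 54 µM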
In short: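 Concentration-response data were obtained by luminescence after 5 min with Nano-Glo substrate at 1:100. The enzyme was diluted S16 NLuc-expressing cell medium, preincubated with compound for 15 min at RT. Curves were fitted with a 4-parameter Hill model.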

[2] = Primary redox qHTS assay for identification of artifact compounds. (AID 1845223)
In short: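 Amplex Red (25 uM) and HRP (250 mU/mL) in HBSS, with compounds for 15 min, then 250 uM DTT for 30 min, room temperature, dark. Fluorescence 525/598 nm read; normalized to DMSO and 10 uM DA3003; Hill fit.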

| Compound | Potency [1] | Potency [2] | activity, negative = inhibition [1] | redox activity (% of DA3003) [2] |
| --- | --- | --- | --- | --- |
| COc1ccc(OC2OC(CO[C@@H]3O[C@@H](C)[C@H](O)[C@@H](O)[C@H]3O)C(O)C(O)C2O)cc1OC (some centres not stated) | inactive | inactive | – | – |
| CC1(C)CCC[C@@]2(C)[C@H]1[C@H](O)C=C(CO)[C@]2(O)CO | inactive | inactive | – | – |
| CC1=C(CC/C(C)=C/C(=O)O)[C@@]2(C)CCCC(C)(C)C2CC1=O (some centres not stated) | inactive | inactive | – | – |
| CCCN1CCC[C@@H](c2cccc(S(C)(=O)=O)c2)C1 | inactive | inactive | – | – |
| CC1=C2C(=O)C=C(CO)C2C2OC(=O)C(CS(=O)(=O)O)C2C(OC(=O)Cc2ccc(O)cc2)C1 (configuration not stated) | inactive | inactive | – | – |
| COc1cc(C(=O)OC[C@H]2O[C@@H](OC(C)(C)C(=O)O)[C@H](O)[C@@H](O)[C@@H]2O)cc(OC)c1O | inactive | inactive | – | – |
| CC1(C)CC[C@]2(C(=O)O)CC[C@]3(C)C(=CCC4[C@@]5(C)C[C@@H](O)[C@H](O)[C@@](C)(CO)C5[C@H](O)C[C@]43C)[C@@H]2C1 (some centres not stated) | inactive | inactive | – | – |
| CC1=C2C[C@@]3(C)C(CCC[C@@H]3C)C(O)C2(O)OC1=O (some centres not stated) | inactive | inactive | – | – |
| O=C(/C=C/c1ccc(O)cc1)OC[C@H]1O[C@@H](O/C(=C\c2ccccc2)C(=O)O)[C@H](O)[C@@H](O)[C@@H]1O | inactive | inactive | – | – |
| CCCC(C(=O)O)c1c(C)nc2ccc(Cl)cc2c1-c1ccccc1 (configuration not stated) | inactive | inactive | – | – |
| C=C(CO)C(=O)O[C@H]1C[C@@]23O[C@@H]2CC/C(=C/[C@H]2OC(=O)C(=C)[C@H]12)CO[C@H]3O | inactive | inactive | – | – |
| CC(=O)OCC(Cc1ccccc1)NC(=O)C(Cc1ccccc1)NC(=O)c1ccccc1 (configuration not stated) | inactive | inactive | – | – |
| CCC(CC)CC1(C(=O)Nc2ccccc2SC(=O)C(C)C)CCCCC1 | inactive | inactive | – | – |
| C=C1C[C@@]2(O)O[C@@]3(C[C@H]2C(C)C)[C@@H](C)CC[C@@H]13 | inactive | inactive | – | – |
| CC(=O)O[C@H]1[C@H](OC(=O)C(C)C)[C@]2(C)OC3(CC[C@]2(C)[C@H]2CCC[C@]4(CO4)[C@]12C)COC(=O)C3 (some centres not stated) | inactive | inactive | – | – |
| C=CC(C)(CC/C=C(\C)C(=O)OC[C@H]1O[C@@H](OC(C)(C=C)CC/C=C(\C)C(=O)O[C@H]2[C@H](O)[C@@H](O)[C@H](OC(C)(C=C)CC/C=C(\C)C(=O)O)O[C@@H]2CO)[C@H](O)[C@@H](O)[C@@H]1O)O[C@@H]1O[C@H](CO)[C@@H](O)[C@H](O)[C@H]1O (some centres not stated) | – | – | 3.18% [at 11.6 µM] | 0.215% [at 11.5 µM] |
| C[C@]12CC/C(=N\OCC(=O)O)C=C1CC[C@@H]1[C@@H]2[C@@H](O)C[C@@]2(C)[C@H]1CC[C@]2(O)C(=O)CO | inactive | inactive | – | – |
| C[C@@]12CC3(S(=O)(=O)O)OC(O1)[C@]1(COC(=O)c4ccccc4)[C@H]3C[C@]21O[C@@H]1O[C@H](CO)[C@@H](O)[C@H](O)[C@H]1O | inactive | inactive | – | – |
| COc1c(C)c(OCC=C(C)C)cc2c1COC2=O | inactive | inactive | – | – |

| Compound | Potency [1] | Potency [2] | activity, negative = inhibition [1] | redox activity (% of DA3003) [2] |
| --- | --- | --- | --- | --- |
| O=C(c1c2ccccc2cc2ccccc12)N1CCC(N2CCC[C@@H](C(=O)N3CCOCC3)C2)CC1 | inactive | inactive | – | – |
| COc1cn(-c2ccc(-n3cccn3)cc2F)nc(-c2ccnn2-c2ccccc2)c1=O | inactive | inactive | – | – |
| CC(C)(O)/C=C/C(=O)[C@](C)(O)[C@H]1[C@H](O)C[C@@]2(C)[C@@H]3CC=C4[C@@H](C=C(O[C@@H]5O[C@H](CO)[C@@H](O)[C@H](O)[C@H]5O)C(=O)C4(C)C)[C@]3(C)C(=O)C[C@]12C | inactive | inactive | – | – |
| CC1=C2CC(=O)C(C)CC/C=C(\C)CC2OC1=O (configuration not stated) | inactive | inactive | – | – |
| O=[N+]([O-])c1cc(Cl)ccc1S(=O)(=O)N1CCN(Cc2ccccc2)CC1 | inactive | inactive | – | – |
| C=C1CC[C@@]2(OC1)O[C@H]1CC3C4CC=C5C[C@@H](O[C@@H]6O[C@@H](C)[C@H](O)[C@@H](O)[C@H]6O)C[C@@H](O[C@@H]6O[C@H](C)[C@H](O)[C@H](O)[C@H]6O[C@@H]6O[C@@H](C)[C@H](O)[C@@H](O)[C@H]6O)[C@]5(C)C4CC[C@]3(C)[C@H]1[C@@H]2C (some centres not stated) | – | – | -0.58% [at 11.6 µM] | 1.1% [at 11.5 µM] |
| Cc1ccc(COC(=O)N2CC[C@@H](CNc3ncccn3)[C@@H](F)C2)cc1 | inactive | inactive | – | – |
| C=C1[C@H](OC(C)=O)[C@H]2[C@@H](OC(C)=O)C(C)C[C@]2(OC(C)=O)C(=O)[C@H](C)/C=C/C(C)(C)C(=O)[C@H](OC(=O)C(C)C)[C@H]1OC(C)=O (some centres not stated) | inactive | inactive | – | – |
| Cc1nc(-c2cccnc2)sc1C(=O)Nc1ccccc1-c1cn2c(CN3CCOCC3)csc2n1 | inactive | inactive | – | – |
| OC[C@H]1O[C@@H](OCCc2ccccc2)[C@H](O[C@@H]2OC[C@@H](O)[C@H](O)[C@H]2O)[C@@H](O)[C@@H]1O | inactive | inactive | – | – |
| C=C1C(O)CC2C(C(=O)O)=COC(OC3OC(CO)C(O)C(O)C3OC(=O)/C=C\c3ccc(O)cc3)C12 (configuration not stated) | inactive | inactive | – | – |
| CC(C)c1ccc2c(c1)C(O)CC1C(C)(CO)CCCC21C (configuration not stated) | inactive | inactive | – | – |
| O=C(O)[C@H]1Cc2ccccc2CN1 | – | – | 0% [at 6.45 µM] | -3.86% [at 6.41 µM] |
| CC(C)(O)[C@@H]1CC[C@]2(CO)[C@@H](O)CC[C@](C)(O)[C@H]2[C@@H]1O[C@@H]1O[C@H](CO)[C@@H](O)[C@H](O)[C@H]1O | inactive | inactive | – | – |
| COC(=O)C1=COC(OC2OC(CO)C(O)C(O)C2O)C2C(COC(=O)/C=C/c3ccc(O)c(O)c3)C(O)C(O)C12 (configuration not stated) | inactive | inactive | – | – |
| CCCO[C@@H]1O[C@H](CO)[C@@H](O)[C@H](O)[C@H]1O[C@@H]1OC[C@@H](O)[C@H](O)[C@H]1O | inactive | inactive | – | – |
| C[C@H]1CC(=O)C2=C(C1)C(O)C(O)[C@@]1(O)[C@H]2C(=O)c2cccc(O)c2[C@@H]1O (some centres not stated) | inactive | inactive | – | – |
| C[C@@H]1O[C@@H](O[C@@H]2[C@@H](O)[C@H](O[C@H]3[C@H](O[C@H]4CC[C@@]5(C)C(CC[C@]6(C)C5CC=C5[C@@H]7CC(C)(C)CC[C@]7(C(=O)O[C@@H]7O[C@H](CO)[C@@H](O)[C@H](O)[C@H]7O)CC[C@]56C)C4(C)C)O[C@H](C(=O)O)[C@@H](O)[C@@H]3O)OC[C@H]2O)[C@H](O)[C@H](O)[C@H]1O (some centres not stated) | – | – | 2.29% [at 11.6 µM] | -4.9% [at 11.5 µM] |
| C/C=C(/C)C(=O)OC1C2OC2C2(CO2)C2C3OC(=O)C(C)C3CCC12C (configuration not stated) | inactive | inactive | – | – |

| Compound | Potency [1] | Potency [2] | activity, negative = inhibition [1] | redox activity (% of DA3003) [2] |
| --- | --- | --- | --- | --- |
| CC(C)C1NC(=O)C(CC2(O)c3ccccc3N3C(=O)C(Cc4ccccc4)NC32)NC1=O (configuration not stated) | inactive | inactive | – | – |
| CC1(C)CC[C@]2(C(=O)O)CC[C@]3(C)C(=CCC4[C@@]5(C)C[C@@H](O)[C@H](O)[C@](C)(CO)C5CC[C@]43C)[C@@H]2[C@@H]1O (some centres not stated) | inactive | inactive | – | – |
| CCOC(=O)CSc1nc2c(sc3ccccc32)c(=O)n1CCCN1CCCC1 | inactive | inactive | – | – |
| COc1cccc(C)c1C(=O)O[C@@H]1C[C@H](O[C@H]2[C@H](O)C[C@H](O[C@@H]3CCC[C@H]4[C@H]3C=C[C@@H]3CCCC/C=C/[C@H]5C=C(C(=O)O)[C@@H](C)C[C@@]56OC(=O)C(=C6O)OC(=O)[C@@]34C)O[C@@H]2C)O[C@H](C)[C@H]1O | – | – | 4.95% [at 11.6 µM] | -8.49% [at 11.5 µM] |
| Cc1sc(C)c(C(=O)NC2(c3ccc(C(=O)O)cc3)CC2)c1Cc1ccc(C(F)(F)F)cc1 | 4.78 µM (active) | inactive | – | – |
| CC(C)(CC(=O)N1CCCC1)NCC(=O)N1C[C@@H](F)C[C@H]1C#N | inactive | inactive | – | – |
| CNC(=O)c1ccc2c(c1)CCO[C@H]2CCN1CCN(c2ccc(C(N)=O)cc2)CC1 | inactive | inactive | – | – |
| C=C1CC[C@@H]2C(C)(C)CCC[C@@]2(C)[C@@H]1CC/C(=C/C(=O)OC)COC(C)=O | inactive | inactive | – | – |
| COc1cc(CO)ccc1O[C@@H]1O[C@H](CO)[C@@H](O)[C@H](O)[C@H]1O | inactive | inactive | – | – |
| C[C@@]1(C(=O)O)CCC[C@@]2(C)C3=CC[C@H]4C[C@@]3(CC[C@H]12)CC4(O)CO (some centres not stated) | inactive | inactive | – | – |
| CC1(C)CC[C@]2(C(=O)O[C@@H]3O[C@H](CO)[C@@H](O)[C@H](O)[C@H]3O)CC[C@]3(C)C(=CCC4[C@@]5(C)CC[C@H](O[C@@H]6O[C@H](C(=O)O)[C@@H](O[C@@H]7O[C@H](CO)[C@@H](O)[C@H](O)[C@H]7O)[C@H](O)[C@H]6O[C@@H]6O[C@H](CO)[C@@H](O)[C@H](O)[C@H]6O)C(C)(C)C5CC[C@]43C)C2C1 (some centres not stated) | – | – | 0% [at 11.6 µM] | 12.6% [at 11.5 µM] |
| C=C1[C@H]2CCC3[C@]4(C)CCC[C@@](C)(C(=O)O)C4CC[C@]3(C2)[C@H]1OC(C)=O (some centres not stated) | inactive | inactive | – | – |
| Cc1c(-c2ccc3c(c2)OCO3)oc2ccc(C(O)C(C)O)cc12 (configuration not stated) | inactive | inactive | – | – |
| Cn1cc(-c2c[nH]c3ncnc(N4CCOCC4)c23)cn1 | inactive | inactive | – | – |
| CC12CC34CC(O)C5C(CO)(CO)CC(=O)CC5(C)C3CC1C2C4 (configuration not stated) | inactive | inactive | – | – |
| C=C1C[C@H](O)[C@@H](O)[C@@]2(C)C1[C@@H](O)[C@H]1OC(=O)C3[C@@H](C)[C@@H](O)[C@H](O)C2[C@]31C (some centres not stated) | inactive | inactive | – | – |
| NC(=O)NCCCC(NC(=O)Cc1ccccc1)C(=O)O (configuration not stated) | inactive | inactive | – | – |
| Cc1cc(Cn2cnc3c2CC(C(=O)O)N(C(=O)C(c2ccccc2)c2ccccc2)C3)ccc1N(C)C (configuration not stated) | inactive | inactive | – | – |
